In PubChem BioAssay AID1159580 (chemical genetic matrix, 2015):
The whole screen tested about 5,500 compounds, of which about 2,000 (36%) were called active. Another 18% or so got no clear call; they are omitted. No stated cut-off is given here; in the data, active means normalized growth mostly below about 0.91 (no sharp cut-off); inconclusive means no clear call, values can overlap the other calls; inactive means mostly above about 0.92. The list shows a part of the results.

Assay: chemical genetic growth profiling, strain panel (AID 1159580);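 further: tested at 20 µM; growth read once vehicle control cultures reached saturation at 30 °C; 1 = growth at the plate median or of vehicle wells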
Conditions: growth OD
[1] = S. cerevisiae deletion strains, locus YHR030C, strain SLT2, stronger effect = lower value

Measured: normalized growth

CCC(=O)Nc1cc(OC)cc(OC)c1
inactive: S. cerevisiae deletion strains, locus YAL013W, strain DEP1, stronger effect = lower value 1 | S. cerevisiae deletion strains, locus YBR229C, strain ROT2, stronger effect = lower value 1.01 | S. cerevisiae deletion strains, locus YDL101C, strain DUN1, stronger effect = lower value 1.01 | S. cerevisiae deletion strains, locus YDL134C, strain PPH21, stronger effect = lower value 1 | S. cerevisiae deletion strains, locus YDR150W, strain NUM1, stronger effect = lower value 0.908 | S. cerevisiae deletion strains, locus YEL061C, strain CIN8, stronger effect = lower value 1 | S. cerevisiae deletion strains, locus YGR078C, strain PAC10, stronger effect = lower value 1.01 | [1] 1.01 | S. cerevisiae deletion strains, locus YHR087W, strain rtc3, stronger effect = lower value 1 | S. cerevisiae deletion strains, locus YJR043C, strain POL32, stronger effect = lower value 0.963 | S. cerevisiae deletion strains, locus YJR075W, strain HOC1, stronger effect = lower value 0.98 | S. cerevisiae deletion strains, locus YLR039C, strain RIC1, stronger effect = lower value 1.04 | S. cerevisiae deletion strains, locus YLR058C, strain SHM2 (second series), stronger effect = lower value 1.01 | S. cerevisiae deletion strains, locus YLR085C, strain ARP6, stronger effect = lower value 0.973 | S. cerevisiae deletion strains, locus YLR262C, strain YPT6, stronger effect = lower value 1.02 | S. cerevisiae deletion strains, locus YML094W, strain GIM5, stronger effect = lower value 1.03 | S. cerevisiae deletion strains, locus YMR219W, strain ESC1, stronger effect = lower value 0.999 | S. cerevisiae deletion strains, locus YMR263W, strain SAP30, stronger effect = lower value 0.987 | S. cerevisiae deletion strains, locus YNL153C, strain GIM3, stronger effect = lower value 0.997 | S. cerevisiae deletion strains, locus YNL298W, strain CLA4 (second series), stronger effect = lower value 1.01 | S. cerevisiae deletion strains, locus YNL322C, strain KRE1, stronger effect = lower value 1.01 | S. cerevisiae deletion strains, locus YNR030W, strain Alg12, stronger effect = lower value 1.01 | S. cerevisiae deletion strains, locus YOL006C, strain TOP1, stronger effect = lower value 0.998 | S. cerevisiae deletion strains, locus YPL055C, strain LGE1, stronger effect = lower value 1.13 | S. cerevisiae deletion strains, locus YPL241C, strain CIN2, stronger effect = lower value 1.03 | S. cerevisiae deletion strains, locus YPR135W, strain CTF4, stronger effect = lower value 1.06 | S. cerevisiae strains, strain wild type, stronger effect = lower value 1.02

COc1cc(/C=C/C(=O)N2CCC=CC2=O)cc(OC)c1OC
inactive: S. cerevisiae deletion strains, locus YAL021C, strain ccr4, stronger effect = lower value 0.948 | S. cerevisiae deletion strains, locus YAL026C, strain drs2, stronger effect = lower value 1 | S. cerevisiae deletion strains, locus YAL030W, strain snc1, stronger effect = lower value 1 | S. cerevisiae deletion strains, locus YBL061C, strain skt5, stronger effect = lower value 0.993 | S. cerevisiae deletion strains, locus YBR009C, strain hhf1, stronger effect = lower value 1.06 | S. cerevisiae deletion strains, locus YBR023C, strain chs3, stronger effect = lower value 0.994 | S. cerevisiae deletion strains, locus YBR171W, strain sec66, stronger effect = lower value 0.995 | S. cerevisiae deletion strains, locus YBR231C, strain swc5, stronger effect = lower value 1.01 | S. cerevisiae deletion strains, locus YBR279W, strain paf1, stronger effect = lower value 0.968 | S. cerevisiae deletion strains, locus YCL011C, strain gbp2, stronger effect = lower value 1 | S. cerevisiae deletion strains, locus YCL016C, strain dcc1, stronger effect = lower value 1.01 | S. cerevisiae deletion strains, locus YCL061C, strain MRC1, stronger effect = lower value 1.01 | S. cerevisiae deletion strains, locus YCL069W, strain vba3, stronger effect = lower value 0.998 | S. cerevisiae deletion strains, locus YCR088W, strain abp1, stronger effect = lower value 0.996 | S. cerevisiae deletion strains, locus YDL005C, strain med2, stronger effect = lower value 1 | S. cerevisiae deletion strains, locus YDL040C, strain nat1, stronger effect = lower value 0.996 | S. cerevisiae deletion strains, locus YDR001C, strain nth1, stronger effect = lower value 0.992 | S. cerevisiae deletion strains, locus YDR069C, strain doa4, stronger effect = lower value 0.996 | S. cerevisiae deletion strains, locus YDR137W, strain rgp1, stronger effect = lower value 0.856 | S. cerevisiae deletion strains, locus YDR159W, strain sac3, stronger effect = lower value 1.08 | S. cerevisiae deletion strains, locus YDR195W, strain ref2 1.06 | S. cerevisiae deletion strains, locus YDR297W, strain sur2, stronger effect = lower value 0.997 | S. cerevisiae deletion strains, locus YDR334W, strain swr1, stronger effect = lower value 1.01 | S. cerevisiae deletion strains, locus YDR335W, strain msn5, stronger effect = lower value 1 | S. cerevisiae deletion strains, locus YDR392W, strain spt3, stronger effect = lower value 0.886 | S. cerevisiae deletion strains, locus YEL003W, strain gim4, stronger effect = lower value 1 | S. cerevisiae deletion strains, locus YEL037C, strain rad23, stronger effect = lower value 0.998 | S. cerevisiae deletion strains, locus YEL061C, strain CIN8 (second series), stronger effect = lower value 0.996 | S. cerevisiae deletion strains, locus YER015W, strain faa2, stronger effect = lower value 1.01 | S. cerevisiae deletion strains, locus YER016W, strain bim1, stronger effect = lower value 1.02 | S. cerevisiae deletion strains, locus YER111C, strain swi4, stronger effect = lower value 1.01 | S. cerevisiae deletion strains, locus YER155C, strain BEM2 (second series), stronger effect = lower value 1.06 | S. cerevisiae deletion strains, locus YFR010W, strain ubp6, stronger effect = lower value 0.99 | S. cerevisiae deletion strains, locus YGL167C, strain pmr1, stronger effect = lower value 1 | S. cerevisiae deletion strains, locus YGL173C, strain kem1, stronger effect = lower value 0.995 | S. cerevisiae deletion strains, locus YGL227W, strain vid30, stronger effect = lower value 1.01 | S. cerevisiae deletion strains, locus YGL240W, strain doc1, stronger effect = lower value 1.08 | S. cerevisiae deletion strains, locus YGL253W, strain hxk2, stronger effect = lower value 0.984 | S. cerevisiae deletion strains, locus YHR013C, strain ard1, stronger effect = lower value 0.938 | S. cerevisiae deletion strains, locus YHR027C, strain rpn1, stronger effect = lower value 0.995 | [1] 0.935 | S. cerevisiae deletion strains, locus YHR079C, strain IRE1, stronger effect = lower value 0.953 | S. cerevisiae deletion strains, locus YHR142W, strain chs7, stronger effect = lower value 0.944 | S. cerevisiae deletion strains, locus YJL092W, strain hpr5, stronger effect = lower value 0.994 | S. cerevisiae deletion strains, locus YJL095W, strain BCK1 (second series), stronger effect = lower value 1.01 | S. cerevisiae deletion strains, locus YJL095W, strain BCK1, stronger effect = lower value 0.97 | S. cerevisiae deletion strains, locus YJL115W, strain asf1, stronger effect = lower value 1.03 | S. cerevisiae deletion strains, locus YJL129C, strain trk1, stronger effect = lower value 0.994 | S. cerevisiae deletion strains, locus YJL154C, strain vps35, stronger effect = lower value 0.998 | S. cerevisiae deletion strains, locus YJL164C, strain tpk1, stronger effect = lower value 0.979 | S. cerevisiae deletion strains, locus YJL166W, strain qcr8, stronger effect = lower value 1 | S. cerevisiae deletion strains, locus YJL187C, strain SWE1, stronger effect = lower value 0.996 | S. cerevisiae deletion strains, locus YJR066W, strain TOR1, stronger effect = lower value 0.883 | S. cerevisiae deletion strains, locus YKL160W, strain elf1, stronger effect = lower value 0.918 | S. cerevisiae deletion strains, locus YKR026C, strain gcn3, stronger effect = lower value 0.986 | S. cerevisiae deletion strains, locus YKR091W, strain srl3, stronger effect = lower value 1 | S. cerevisiae deletion strains, locus YLL001W, strain dnm1, stronger effect = lower value 1.01 | S. cerevisiae deletion strains, locus YLL026W, stronger effect = lower value 1.01 | S. cerevisiae deletion strains, locus YLL041C, strain sdh2, stronger effect = lower value 0.992 | S. cerevisiae deletion strains, locus YLR027C, strain aat2, stronger effect = lower value 0.988 | S. cerevisiae deletion strains, locus YLR113W, strain HOG1, stronger effect = lower value 0.941 | S. cerevisiae deletion strains, locus YLR221C, strain rsa3, stronger effect = lower value 0.97 | S. cerevisiae deletion strains, locus YLR258W, strain gsy2, stronger effect = lower value 1.03 | S. cerevisiae deletion strains, locus YLR262C, strain YPT6 (second series), stronger effect = lower value 0.886 | S. cerevisiae deletion strains, locus YLR320W, strain mms22, stronger effect = lower value 1.01 | S. cerevisiae deletion strains, locus YLR342W, strain FKS1, stronger effect = lower value 0.998 | S. cerevisiae deletion strains, locus YLR357W, strain rsc2, stronger effect = lower value 1.13 | S. cerevisiae deletion strains, locus YLR370C, strain arc18, stronger effect = lower value 0.986 | S. cerevisiae deletion strains, locus YLR384C, strain iki3, stronger effect = lower value 1 | S. cerevisiae deletion strains, locus YML120C, strain ndi1, stronger effect = lower value 0.972 | S. cerevisiae deletion strains, locus YMR058W, strain fet3, stronger effect = lower value 0.993 | S. cerevisiae deletion strains, locus YMR125W, strain sto1, stronger effect = lower value 1.07 | S. cerevisiae deletion strains, locus YMR129W, stronger effect = lower value 1.01 | S. cerevisiae deletion strains, locus YMR205C, strain PFK2, stronger effect = lower value 1.06 | S. cerevisiae deletion strains, locus YMR231W, strain pep5, stronger effect = lower value 0.998 | S. cerevisiae deletion strains, locus YNL071W, strain lat1, stronger effect = lower value 0.975 | S. cerevisiae deletion strains, locus YNL183C, strain NPR1, stronger effect = lower value 0.93 | S. cerevisiae deletion strains, locus YNL209W, strain ssb2, stronger effect = lower value 0.997 | S. cerevisiae deletion strains, locus YNL248C, strain rpa49, stronger effect = lower value 0.972 | S. cerevisiae deletion strains, locus YNL322C, strain KRE1 (second series), stronger effect = lower value 1.02 | S. cerevisiae deletion strains, locus YNR049C, strain mso1, stronger effect = lower value 0.999 | S. cerevisiae deletion strains, locus YOR001W, strain rrp6, stronger effect = lower value 0.945 | S. cerevisiae deletion strains, locus YOR070C, strain gyp1, stronger effect = lower value 1.02 | S. cerevisiae deletion strains, locus YOR080W, strain dia2, stronger effect = lower value 1.01 | S. cerevisiae deletion strains, locus YOR083W, strain WHI5, stronger effect = lower value 0.951 | S. cerevisiae deletion strains, locus YOR106W, strain vam3, stronger effect = lower value 0.964 | S. cerevisiae deletion strains, locus YOR231W, strain MKK1, stronger effect = lower value 0.954 | S. cerevisiae deletion strains, locus YOR265W, strain rbl2, stronger effect = lower value 0.996 | S. cerevisiae deletion strains, locus YOR270C, strain vph1, stronger effect = lower value 0.976 | S. cerevisiae deletion strains, locus YOR290C, strain snf2, stronger effect = lower value 0.969 | S. cerevisiae deletion strains, locus YPL051W, strain arl3, stronger effect = lower value 0.966 | S. cerevisiae deletion strains, locus YPL078C, strain atp4, stronger effect = lower value 0.939 | S. cerevisiae deletion strains, locus YPL106C, strain sse1, stronger effect = lower value 1.01 | S. cerevisiae deletion strains, locus YPL240C, strain hsp82, stronger effect = lower value 1.01 | S. cerevisiae deletion strains, locus YPL256C, strain CLN2, stronger effect = lower value 0.964
